“And” between values parts separate entries of the source, which are not always exact repeats. Equal entries are not always repeated. Out of some 420,000 compounds screened, about 50,000 (12%) were called active. Inconclusive results (about 26%) are left out. Calls follow the shape of the dose curve; as a rule, active = well fitted inhibition curve with a large enough effect; inconclusive = small, poorly fitted or top-dose-only effect; inactive = flat fitted curve, though single readings scatter. The list comes from a sample in which actives are over-represented; it also holds similar structures and randomly drawn compounds. Entries that show only a call come without a potency.

The source of these data is PubChem BioAssay AID686979 (National Center for Advancing Translational Sciences (NCATS), 2013).
Potency is read from the fitted curve at half-maximal effect.

The nature of the test: qHTS for Inhibitors of human tyrosyl-DNA phosphodiesterase 1 (TDP1): qHTS in cells in presence of CPT. Also: nearly all actives have a fitted effect of over 55% in size. Particulars: chicken DT40 Tdp1-/-;hTDP1 cells + 20 nM CPT, ATP luminescence, 48 h; series mostly up to 46.2 µM. The method in brief: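 Chicken DT40 Tdp1-/- cells stably complemented with human TDP1 were seeded at 400 cells/well in medium containing 20 nM camptothecin, exposed to pin-transferred compounds, and grown at 37 °C for at least 48 hr. Viability was read as ATP luminescence.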
As for `CNC(=O)CN1C(=O)c2cccnc2Sc2ccccc21`, the Potency entry was “inactive”. `COC(=O)CSc1nc(C2CC2)nc2ccccc12`: the Potency entry was “inactive”. As for `O=C(CCN1C(=O)/C(=C/c2cccs2)SC1=S)NNC(=O)c1cccc(O)c1`, the Potency result was “inactive”. As for `CCOC(=O)N1CCN(C(=O)CN(c2ccc(C)c(C)c2)S(=O)(=O)c2ccccc2)CC1`, the entry is “inactive”; as for `CSc1ncccc1C(=O)Nc1ccc2c(c1)OCO2`, “inactive”. Take `COCCNC(=O)c1ccc2c(c1)ncn2-c1ccc(C)c(Cl)c1`: the Potency result was “inactive”. With `CC(=O)c1ccc(NC(=O)CSc2nnc(NC(=O)Nc3ccccc3)s2)cc1` the entry was “inactive”; with `CCN(Cc1ccccc1)S(=O)(=O)c1cc(C(=O)O)ccc1OC`, “inactive”; with `CCOC(=O)c1ccccc1NS(=O)(=O)c1c(C)nc2sccn2c1=O`, “inactive”. With `COc1ccc(-c2csc(NC3OC(=O)c4ccccc43)n2)cc1` (configuration not stated), the Potency is 11.6 µM (active). As to `CCOC(=O)c1cc(=O)c2ccc(OCc3ccccc3)cc2o1`, the Potency entry was “inactive”.

On to `COc1ccccc1S(=O)(=O)c1c(C)cc(C)[nH]c1=O`, for which the Potency result is “inactive”.

Turning to `CC(C)(C)n1nc2c(c1NC(=O)c1cc3ccccc3o1)CSC2`, the Potency entry is “inactive”. On to `COC(=O)COc1ccc2c(c1C)O/C(=C\c1ccco1)C2=O`, for which the Potency entry is “inactive”. For the compound `Cc1ccc(S(=O)(=O)Nc2nc(N)n(-c3ccccc3)n2)cc1`, the Potency entry was “inactive”. As for `CCCn1nc2cc(C(=O)NCc3ccccc3)ccc2c1OCC`, the entry is “inactive”; as for `O=C1C(c2ccccn2)=[N+]([O-])c2ccccc21`, “inactive”; as for `C/C(=N/NC(=O)c1ccncc1)c1ccc2c(c1)OCO2`, “inactive”. As for `COc1ccc(CC(=O)OC(C)C(=O)Nc2ccc(S(N)(=O)=O)cc2)cc1` (configuration not stated), the entry is “inactive”. With `CC(C)(C)NC(=O)CN1CCC(NC(=O)C23CC4CC(CC(C4)C2)C3)CC1` the entry was “inactive”; with `S=C(NCCc1ccccc1)Nc1ccccc1`, “inactive”; with `CC(C)(CNC(=O)CNC(=O)C1CCCCC1)N1CCOCC1`, “inactive”. In the case of `O=C1CSc2ccc(S(=O)(=O)NCc3ccccc3)cc2N1`, the Potency entry was “inactive”. Regarding `Cc1c(C(=O)N2CCOCC2)[nH]c2ccc(OCc3ccccc3)cc12`, the Potency entry is “inactive”. For `COc1ccc2c(c1)OC(O)(C(F)(F)C(F)F)CC2=O` (configuration not stated), the Potency was 11.6 µM (active).

`NC(CSC1(c2ccccc2)c2ccccc2-c2ccccc21)C(=O)O` (configuration not stated): the Potency result is “inactive”. On to `CCc1ccc(S(=O)(=O)Nc2ccc(C)c(NS(C)(=O)=O)c2)cc1`, for which the Potency entry was “inactive”. As for `COc1cc(Cl)c(S(=O)(=O)N2CCN(Cc3ccc4c(c3)OCO4)CC2)cc1Cl`, the entry is “inactive”; as for `CC(=O)Nc1ccc(NC(=O)COC(=O)C2CCC(C(C)(C)C)CC2)cc1` (configuration not stated), “inactive”. As for `CCN(CC)CCN(C(=O)c1cc(Cl)sc1Cl)c1nc2cc3c(cc2s1)OCO3`, the entry is “inactive”. With `COc1ccccc1-c1nn(Cc2ccccc2)cc1C(=O)N1CCN(c2ncccn2)CC1`, the Potency was 25.9 µM (active). `O=C(O)c1cccc(S(=O)(=O)N2CC=C(c3ccccc3)CC2)c1`: the Potency result is “inactive”. On to `O=C(N/N=C/c1ccc(Br)o1)c1cncc(Br)c1`, for which the Potency result is “inactive”.

As to `COCCNc1ncnc2c1ncn2[C@H]1CN(Cc2ccc(OC)cc2)C[C@@H](CO)O1`, the Potency entry is “inactive”. Consider `CSc1ccc(CN(C)CC(=O)NCc2ccc(F)cc2)cc1`, for which the Potency entry was “inactive”. With `Cc1cc(Cl)c2oc(C(=O)N3CCC(O)(c4ccccc4)CC3)c(C)c2c1` the entry was “inactive”. With `O=C(NCc1ccccc1)C1CCCN(S(=O)(=O)c2cccs2)C1` (configuration not stated) the entry was “inactive”. As for `N#Cc1nc(COc2ccc(-c3ccccc3)cc2)oc1NCc1cccnc1`, the figure is 6.51 µM (active); as for `O=S(=O)(/N=C(/Nc1ccccn1)c1ccccc1)c1ccc(Cl)cc1`, “inactive”. For `Cc1ccc(F)c(NC(=O)CCOc2ccccc2C)c1`, the Potency entry is “inactive”. As for `C/C(=N/N1CCN(Cc2cccc3ccccc23)CC1)c1cccnc1`, the entry is “inactive”. As for `CCC(=O)N1CCc2cc(Br)c(S(=O)(=O)NCCN3CCCCC3CC)cc21` (configuration not stated), the entry is “inactive”.

On to `Cc1cc(=O)[nH]c(SCc2ccc(Cl)cc2)n1`, for which the Potency result is “inactive”.

Regarding `COc1cccc(NC(=O)COC(=O)/C=C/c2ccco2)c1`, the Potency entry was “inactive”. Consider `O=C(O)C1CC=C(Cl)CC1C(=O)NCc1ccccc1` (configuration not stated), for which the Potency entry was “inactive”. With `Cc1ccc(S(=O)(=O)/N=C2\C=C(NS(=O)(=O)c3ccc(C)cc3)C(=O)c3ccccc32)cc1`, the Potency was 23.1 µM (active). As for `Cc1cc(C(=O)NNC(=O)CCC2CCCCC2)c(C)o1`, the entry is “inactive”. With `CCN(CC)S(=O)(=O)c1cccc(-c2n[nH]c(=S)n2/N=C/c2ccc(C(=O)OC)cc2)c1`, the Potency result was “inactive”.

As to `CCOC(=O)N1CCN(S(=O)(=O)c2ccc(C(=O)Nc3ccc(F)cc3F)cc2)CC1`, the Potency was 2.59 µM (active). On to `O=C(COC(=O)CCc1nc2ccccc2c(=O)[nH]1)Nc1ccc(N2CCOCC2)cc1`, for which the Potency result was “inactive”.

On to `COc1ccc(NC(=O)c2sc(N)nc2-c2ccccc2)cc1`, for which the Potency result was “inactive”. With `COc1ccc(S(=O)(=O)N2CCN(c3ncnc4c(-c5ccccc5)nsc34)CC2)cc1` the figure was 16.4 µM (active). As for `CCCN1CCc2nc(N3CCN(C)CC3)ncc2C1`, the entry is “inactive”; as for `CCCCN(CC)C(=O)c1ccccc1Oc1ccccc1`, 20.6 µM (active). With `COc1c(O)ccc2c1CN1CCc3cc4c(cc3C1C2)OCO4` (configuration not stated) the figure was 14.6 µM (active); with `O=C(Cc1ccccc1)N/N=C/c1ccc(Cl)cc1Cl`, “inactive”. For the compound `COc1ccc(S(=O)(=O)N2CCN(CC(=O)NCC3(N4CCOCC4)CCCCC3)CC2)cc1`, the Potency entry was “inactive”. As for `c1coc(CNc2ncnc3ccccc23)c1`, the figure is 7.08 µM (active) and 10.3 µM (active); as for `CN(Cc1ccccc1)C(=O)C(=O)c1cn(CC(=O)N2CCCC2)c2ccccc12`, “inactive”. As for `COc1ccccc1-c1cnn2c(N3CCOCC3)cc(C)nc12`, the entry is “inactive”; as for `COc1ccc(CNS(=O)(=O)c2cc3c4c(c2)CCN4C(=O)CC3)cc1`, “inactive”. `O=C(CCC1N=C2c3ccccc3N=C(SCc3ccccc3F)N2C1=O)NCCc1ccccc1` (configuration not stated): the Potency entry is “inactive”.

With `COC(=O)Cc1ccc(OCC(=O)Nc2ccc(OC(F)(F)F)cc2)cc1`, the Potency entry was “inactive”. As for `COc1cc(-c2noc(C3CCCN(S(=O)(=O)c4cccc(Cl)c4)C3)n2)cc(OC)c1OC` (configuration not stated), the figure is 12.6 µM (active); as for `COC(=O)c1sc(N)c(C(=O)OC)c1COC(=O)CNS(=O)(=O)c1ccc(C)cc1`, “inactive”; as for `CN(Cc1ccc2nsnc2c1)Cc1nc(Cc2cccc(F)c2)no1`, “inactive”. As for `Cc1ccc(C)c(NC(=O)C2CCCN2C(=O)OC(C)(C)C)c1` (configuration not stated), the entry is “inactive”.

Regarding `CCOc1cccc2cc(C(=O)OCC(=O)Nc3c(C)cccc3CC)c(=O)oc12`, the Potency result was “inactive”. With `O=C(O)c1ccccc1CSc1nc2ccccc2s1`, the Potency entry was “inactive”. As for `Nc1nnc(SCC(=O)NCC(=O)Nc2ccc(F)c(F)c2F)s1`, the entry is “inactive”; as for `COc1cccc(NC(=O)Cn2c(=O)cc(C)c3c(C)nn(-c4cccc(F)c4)c32)c1`, “inactive”; as for `COc1ccc(CN2CN(C(C)C)CSC2=S)cc1`, 2.91 µM (active). As for `O=C1NCCn2nc3ccccc3c21`, the Potency result is “inactive”. With `Cc1cc(Cl)ccc1C(=O)C1CCCN(C(=O)c2ccc3c(c2)OCO3)C1` (configuration not stated) the figure was 10.3 µM (active); with `COc1ccc(-c2nc(CS(=O)CC(=O)N3CCc4ccccc4C3)c(C)o2)cc1` (configuration not stated), 16.4 µM (active); with `Cc1ccccc1CNC(=O)C(=O)NCC(c1cccs1)S(=O)(=O)c1cccs1` (configuration not stated), 13 µM (active). Turning to `O=C(N/N=C/c1c[nH]c2ccccc12)c1ccccc1O`, the Potency entry was “inactive”. On to `CC1(C)CC(=O)C(C=NCCN2CCN(C(=S)Nc3cccc(Cl)c3)CC2)=C(O)C1`, for which the Potency result was “inactive”. Turning to `CCOc1ccc2ccccc2c1/C=N/NC(=O)c1c(C)cc(C)[nH]c1=O`, the Potency result is “inactive”. With `Cn1c(SCC(=O)N2CCCc3ccccc32)nc2ccccc2c1=O` the figure was 7.31 µM (active); with `CCOc1ccc(NC(=O)c2cccc3c2C(=O)N(CC2CCCO2)C3)cc1` (configuration not stated), “inactive”. Take `CCCCN(CC)CCCNC(=O)c1nn(C)c2c1CSc1ccccc1-2`: the Potency was 25.9 µM (active). As to `CCOc1ccc(CNC(=O)c2cccc(Nc3nc4ccccc4n4nnnc34)c2)cc1OC`, the Potency result is “inactive”. With `CC1CC(C)CN(S(=O)(=O)c2cccc(C(=O)N3C(=O)c4cccc(N)c4C3=O)c2)C1` (configuration not stated), the Potency result was “inactive”.

In the case of `COc1ccccc1-c1nc(N2CCN(C)CC2)c2ccccc2n1`, the Potency result was “inactive”. As for `CC(=O)Nc1ccc(N2CCOCC2)c(C(=O)Nc2cccc(C)c2)c1`, the figure is 13 µM (active); as for `CCCCN1C(=O)C(CC(=O)NC(c2ccccc2)c2ccccc2)CC(C(=O)N2CCOCC2)=C1C` (configuration not stated), “inactive”. With `COC(=O)CSc1nnc(-c2cccnc2)o1` the entry was “inactive”. With `CCOC(=O)C1CCCN(C(=O)c2cncc(Br)c2)C1` (configuration not stated) the entry was “inactive”; with `O=C(CCn1nnc2ccccc2c1=O)N[C@@H](Cc1c[nH]c2ccccc12)C(=O)O`, “inactive”; with `CCCn1c(N)c(C(=O)CSc2nnc3n2CCCCC3)c(=O)[nH]c1=O`, “inactive”.

With `CCCc1nn2c(=O)cc(CSCC(=O)Nc3cccc(C)c3)nc2s1`, the Potency entry was “inactive”. `Cc1ccc(CNC(=O)CCN2C(=O)[C@@H]3Cc4ccccc4CN3C2=O)cc1`: the Potency result was “inactive”.

In the case of `CCOC(=O)c1ccc(NC(=S)N2CCCC2)cc1`, the Potency result was “inactive”. As for `CSc1ccc(/C=C2\NC(=O)NC2=O)cc1`, the Potency entry is “inactive”.

As for `Cc1ccc(S(=O)(=O)N2CCN(c3ncnc4ccccc34)CC2)cc1`, the Potency is 461 nM (active) and 1.58 µM (active). With `O=C(Nc1ccccc1)c1ccccc1Br` the entry was “inactive”; with `COc1cc(CO)ccc1OCC(=O)Nc1cccc2ccccc12`, “inactive”; with `CCOc1ccc(C(=O)Nc2cc(Cl)ccc2-n2cncn2)cc1OC`, “inactive”. As for `CCOC(=O)c1ccc(N2C(=O)CC(Sc3nc(O)c(CC)c(=O)[nH]3)C2=O)cc1` (configuration not stated), the Potency result is “inactive”. With `Nc1ccccc1SC(C[N+](=O)[O-])c1ccccc1` (configuration not stated) the figure was 4.11 µM (active); with `Cc1ccccc1CN1CCN(CC(=O)NCc2ccccn2)C1=O`, “inactive”.
